In PubChem BioAssay (NCI):
The panel holds about 79,000 compounds, 15% with a hit somewhere; the sample as a whole holds those more often. Calls of active or inactive are those of the source. Rule as the data show it: active = growth inhibition above about 70%; inactive = the rest.

Key:
[1] = NCI Yeast Anticancer Drug Screen. Data for the sgs1 mgt1 strain (AID 161);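 also: 0% = growth of cultures given vehicle only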; conditions: S. cerevisiae sgs1 mgt1 strain, hits give high values
Method in brief: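 Mutant yeast exposed to compound; growth scored against vehicle-only wells.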

[2] = NCI Yeast Anticancer Drug Screen. Data for the CLN2oe strain (AID 163);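 also: 0% = growth of vehicle-only control cultures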; conditions: S. cerevisiae CLN2oe strain, hits give high values
Method in brief: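 Read-out: yeast growth inhibition, expressed relative to vehicle-only controls. The strain bears an engineered cell-cycle alteration.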

[3] = NCI Yeast Anticancer Drug Screen. Data for the cln2 rad14 strain (AID 165);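 also: 0% = growth equal to vehicle treated cultures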; conditions: S. cerevisiae cln2 rad14 strain, hits give high values
Method in brief: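 cln2 rad14 yeast strain; compound exposure; growth inhibition read vs vehicle controls.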

[4] = NCI Yeast Anticancer Drug Screen. Data for the bub3 strain (AID 167); conditions: S. cerevisiae bub3 mutant strain, hits give high values
Method in brief: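 Mutant yeast screening strain plus compound; vehicle-treated cultures serve as the 0% inhibition reference.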

[5] = NCI Yeast Anticancer Drug Screen. Data for the wt2 strain (AID 169); conditions: S. cerevisiae wt2 strain growth inhibition, hits give high values
Method in brief: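 Read-out: growth inhibition versus vehicle-treated control cultures after compound exposure of the yeast strain.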

[6] = NCI Yeast Anticancer Drug Screen. Data for the mlh1 strain (AID 171);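 also: 0% = growth of vehicle-treated control cultures of the same strain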; conditions: S. cerevisiae mlh1 strain growth inhibition, hits give high values
Method in brief: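 Read-out: growth inhibition versus vehicle controls. Strain: engineered yeast with a defined DNA repair or cell cycle defect, compound-treated.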

[7] = NCI Yeast Anticancer Drug Screen. Data for the sgs1 strain (AID 173);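 also: 0% = growth of vehicle-only control cultures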; conditions: S. cerevisiae sgs1 mutant, hits give high values
Method in brief: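 Read-out: yeast growth inhibition relative to vehicle controls, following compound exposure of a strain with a defined DNA repair/cell cycle alteration.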

[8] = NCI Yeast Anticancer Drug Screen. Data for the mlh1 rad18 strain (AID 175); conditions: S. cerevisiae mlh1 rad18 strain growth inhibition, hits give high values
Method in brief: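 Yeast w/ defined DNA-repair lesions; compound exposure; growth vs vehicle controls → % inhibition.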

[9] = NCI Yeast Anticancer Drug Screen. Data for the rad18 strain (AID 177); conditions: S. cerevisiae rad18 mutant growth inhibition, hits give high values
Method in brief: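 Readout: growth inhibition vs vehicle controls. Cells: genetically altered yeast strain, DNA repair defect.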

[10] = at 5.0 µM (retest, dose inferred, filed as 0.5)
[11] = at 50.0 µM (retest, dose inferred, filed as 5.0)

Measured: growth inhibition

O=[N+]([O-])c1cc(S(=O)(=O)Nc2ccccc2)ccc1Cl
inactive: [1]; [10] -26% | [2]; at 1.2 µM -8% | [2]; at 3.7 µM -1% | [2]; at 11.0 µM 35% | [3]; [10] 33% | [4]; at 1.2 µM 11% | [4]; at 3.7 µM 19% | [4]; [10] -20% | [4]; at 11.0 µM 45% | [5]; at 1.2 µM -26% | [5]; at 3.7 µM -6% | [5]; at 11.0 µM 4% | [6]; at 1.2 µM -34% | [6]; at 3.7 µM -20% | [6]; at 11.0 µM 13% | [7]; at 1.2 µM 4% | [7]; at 3.7 µM -3% | [7]; at 11.0 µM 33% | [8]; [10] 35% | [9]; at 1.2 µM 1% | [9]; at 3.7 µM 9% | [9]; at 11.0 µM 27%
active: [1]; [11] 95% | [1]; at 50.0 µM 90.5% | [2]; at 33.0 µM 93% | [2]; at 100.0 µM 98% | [3]; [11] 97% | [3]; at 50.0 µM 89.2% | [4]; at 33.0 µM 91% | [4]; [11] 96% | [4]; at 50.0 µM 86.2% | [4]; at 100.0 µM 99% | [5]; at 33.0 µM 90% | [5]; at 100.0 µM 99% | [6]; at 33.0 µM 89% | [6]; at 100.0 µM 98% | [7]; at 33.0 µM 89% | [7]; at 100.0 µM 98% | [8]; [11] 100% | [8]; at 50.0 µM 86.8% | [9]; at 33.0 µM 94% | [9]; at 100.0 µM 99%
